Experimental data as given in PubChem BioAssay (Tox21).
Records with an inconclusive call do not appear. Activity calls are given as the source filed them. Calls follow the shape of the dose curve; as a rule, active = well fitted curve in the direction sought with a large enough effect in the repeat runs; inconclusive = weak or mixed curves; inactive = no such curve, though single readings can be large; an effect the other way counts as inactive or inconclusive.

Columns and labels:
[1] = A CellTox Green Cytotoxicity Assay to monitor cytotoxicity in HEK293 cells - 40 hour (AID 1224871); also: nearly all actives have a fitted effect of over 45% in size; also: potency is read from the fitted curve at half-maximal effect
Outline: (§1)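 HEK293 cells, 600/well, were preincubated 5 hours and then exposed to compounds at 37 C for up to 40 hours. A cell-impermeant cyanine dye staining dead-cell DNA was read by fluorescence at 0, 8, 16, 24, 32 and 40 h time points.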

[2] = qHTS RealTime-Glo MT Cell Viability Assay in HEK293 cells - 16 hour (AID 1224872); also: nearly all actives have a fitted effect of over 50% in size; also: potency is read from the fitted curve at half-maximal effect
Outline: (§2)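 Nonlytic real-time viability readout: viable cells convert prosubstrate to NanoLuc substrate, giving luminescence proportional to live cell number. HEK293, 600 cells/well, compound added after 5 h, continuous culture at 37 C.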

[3] = qHTS RealTime-Glo MT Cell Viability Assay in HepG2 cells - 8 hour (AID 1224873); also: nearly all actives have a fitted effect of over 55% in size
Outline: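 HepG2 cells mixed with RealTime-Glo MT reagents (NanoLuc plus cell-permeant prosubstrate) were seeded at 600 cells/well, incubated 5 h at 37 C/5% CO2, then pinned with compounds in DMSO; nonlytic luminescence tracked viability during 40 h treatment.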

[4] = qHTS RealTime-Glo MT Cell Viability Assay in HEK293 cells - 40 hour (AID 1224874); conditions: RealTime-Glo luminescence; max response: stronger effect = lower value; also: nearly all actives have a fitted effect of over 50% in size; also: potency is read from the fitted curve at half-maximal effect
Outline: (§3)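 600 cells/well were plated with the nonlytic NanoLuc/prosubstrate reagent, pre-incubated 5 h, then given 23 nL of compound in DMSO. Incubation at 37 C for 40 h, with luminescence from viable-cell-reduced substrate read repeatedly from 0 h.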

[5] = A CellTox Green Cytotoxicity Assay to monitor cytotoxicity in HEK293 cells - 24 hour (AID 1224875); also: nearly all actives have a fitted effect of over 45% in size; also: potency is read from the fitted curve at half-maximal effect
Outline: as §1

[6] = qHTS RealTime-Glo MT Cell Viability Assay in HepG2 cells - 32 hour (AID 1224877); also: nearly all actives have a fitted effect of over 55% in size
Outline: (§4)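 Luminescence read-out: viable HepG2 cells reduce a prosubstrate to a NanoLuc substrate, giving a signal proportional to live cell number. Reads taken at 0, 8, 16, 24, 32 and 40 h of compound exposure at 37 C.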

[7] = A CellTox Green Cytotoxicity Assay to monitor cytotoxicity in HepG2 cells - 24 hour (AID 1224878); also: nearly all actives have a fitted effect of over 45% in size; also: potency is read from the fitted curve at half-maximal effect
Outline: (§5)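 HepG2 cells, 600/well, preincubated 5 h with CellTox Green dye, then exposed to Tox21 compounds in DMSO at 37 C for up to 40 h. Dead-cell DNA fluorescence read at the indicated time point.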

[8] = A CellTox Green Cytotoxicity Assay to monitor cytotoxicity in HepG2 cells - 40 hour (AID 1224879); also: nearly all actives have a fitted effect of over 40% in size
Outline: as §5

[9] = A CellTox Green Cytotoxicity Assay to monitor cytotoxicity in HEK293 cells - 32 hour (AID 1224881); also: nearly all actives have a fitted effect of over 40% in size; also: potency is read from the fitted curve at half-maximal effect
Outline: as §1

[10] = A CellTox Green Cytotoxicity Assay to monitor cytotoxicity in HepG2 cells - 32 hour (AID 1224883); also: nearly all actives have a fitted effect of over 50% in size; also: potency is read from the fitted curve at half-maximal effect
Outline: as §5

[11] = A CellTox Green Cytotoxicity Assay to monitor cytotoxicity in HEK293 cells - 8 hour (AID 1224884); also: nearly all actives have a fitted effect of over 35% in size; also: potency is read from the fitted curve at half-maximal effect
Outline: as §1

[12] = qHTS RealTime-Glo MT Cell Viability Assay in HepG2 cells - 16 hour (AID 1224885); also: nearly all actives have a fitted effect of over 50% in size
Outline: as §4

[13] = qHTS RealTime-Glo MT Cell Viability Assay in HEK293 cells - 24 hour (AID 1224886); also: nearly all actives have a fitted effect of over 50% in size; also: potency is read from the fitted curve at half-maximal effect
Outline: as §2

[14] = qHTS RealTime-Glo MT Cell Viability Assay in HEK293 cells - 8 hour (AID 1224887)
Outline: as §3

[15] = A CellTox Green Cytotoxicity Assay to monitor cytotoxicity in HEK293 cells - 16 hour (AID 1224888); also: nearly all actives have a fitted effect of over 35% in size; also: potency is read from the fitted curve at half-maximal effect
Outline: as §1

[16] = qHTS RealTime-Glo MT Cell Viability Assay in HepG2 cells - 0 hour (AID 1224889); also: nearly all actives have a fitted effect of over 50% in size; also: potency is read from the fitted curve at half-maximal effect
Outline: as §4

[17] = A CellTox Green Cytotoxicity Assay to monitor cytotoxicity in HepG2 cells - 8 hour (AID 1224890); also: nearly all actives have a fitted effect of over 45% in size; also: potency is read from the fitted curve at half-maximal effect
Outline: as §5

[18] = qHTS RealTime-Glo MT Cell Viability Assay in HEK293 cells - 0 hour (AID 1224880)
Outline: as §3

[19] = A CellTox Green Cytotoxicity Assay to monitor cytotoxicity in HepG2 cells - 16 hour (AID 1224876); also: nearly all actives have a fitted effect of over 45% in size
Outline: as §5

[20] = A CellTox Green Cytotoxicity Assay to monitor cytotoxicity in HepG2 cells - 0 hour (AID 1224882); also: nearly all actives have a fitted effect of over 35% in size
Outline: as §5
% is scaled to controls: 0 for no effect and ±100 for the full control effect.

CC(=O)[C@H]1CC[C@H]2[C@@H]3CC[C@H]4C[C@](C)(O)CC[C@]4(C)[C@H]3CC[C@]12C
inactive: Potency [1] | Potency [2] | Potency [3] | max response [4] -9.18% | Potency [5] | Potency [6] | Potency [7] | Potency [8] | Potency [9] | Potency [10] | Potency [11] | Potency [12] | Potency [13] | Potency [14] | Potency [15] | Potency [16] | Potency [17]

COc1nn(C(=O)NS(=O)(=O)c2ccccc2OC(F)(F)F)c(=O)n1C
active: Potency [1] 20 µM | Potency [5] 22.4 µM | Potency [7] 39.9 µM | Potency [9] 20 µM | Potency [10] 39.9 µM | Potency [11] 31.7 µM | Potency [15] 22.4 µM | Potency [17] 39.9 µM
inactive: Potency [2] | Potency [3] | max response [4] 12.6% | Potency [6] | Potency [18] | Potency [12] | Potency [13] | Potency [16]

CCOc1ccc(C(C)(C)COCc2cccc(Oc3ccccc3)c2)cc1
inactive: Potency [1] | Potency [2] | Potency [3] | max response [4] 11.2% | Potency [5] | Potency [19] | Potency [6] | Potency [7] | Potency [9] | Potency [20] | Potency [10] | Potency [11] | Potency [13] | Potency [14] | Potency [15] | Potency [16] | Potency [17]

S=C=NCc1ccccc1
inactive: Potency [3] | Potency [19] | Potency [7] | Potency [18] | Potency [20] | Potency [11] | Potency [15] | Potency [16] | Potency [17]
active: Potency [1] 55.5 µM | Potency [2] 24.8 µM | Potency [4] 44.1 µM | Potency [9] 49.5 µM | Potency [13] 24.8 µM

CCBr
inactive: Potency [1] | Potency [2] | Potency [3] | max response [4] 6.85% | Potency [5] | Potency [6] | Potency [7] | Potency [8] | Potency [18] | Potency [9] | Potency [20] | Potency [10] | Potency [11] | Potency [12] | Potency [13] | Potency [14] | Potency [15] | Potency [16] | Potency [17]

N#C/C(N)=C(/N)C#N
inactive: Potency [1] | Potency [2] | Potency [3] | Potency [5] | Potency [19] | Potency [6] | Potency [7] | Potency [8] | Potency [18] | Potency [9] | Potency [20] | Potency [10] | Potency [11] | Potency [12] | Potency [13] | Potency [14] | Potency [15] | Potency [16]

CC(C)N(CCC(C(N)=O)(c1ccccc1)c1ccccn1)C(C)C (stereo not given)
inactive: Potency [1] | Potency [2] | Potency [3] | max response [4] 2.75% | Potency [5] | Potency [19] | Potency [6] | Potency [7] | Potency [9] | Potency [20] | Potency [10] | Potency [12] | Potency [13] | Potency [14] | Potency [15] | Potency [16] | Potency [17]

Clc1cccc(SC2CCNCC2)n1
inactive: Potency [1] | Potency [2] | Potency [3] | max response [4] 1.39% | Potency [5] | Potency [19] | Potency [6] | Potency [7] | Potency [9] | Potency [20] | Potency [10] | Potency [12] | Potency [13] | Potency [14] | Potency [15] | Potency [16]

NS(=O)(=O)C(F)(F)C(F)(F)C(F)(F)C(F)(F)C(F)(F)C(F)(F)C(F)(F)C(F)(F)F
inactive: Potency [1] | Potency [2] | Potency [3] | max response [4] -4.36% | Potency [5] | Potency [19] | Potency [6] | Potency [18] | Potency [9] | Potency [20] | Potency [11] | Potency [12] | Potency [13] | Potency [14] | Potency [15] | Potency [16] | Potency [17]

Cl/C=C\Cl
inactive: Potency [1] | Potency [2] | Potency [3] | max response [4] 0.558% | Potency [5] | Potency [19] | Potency [6] | Potency [7] | Potency [9] | Potency [20] | Potency [10] | Potency [11] | Potency [12] | Potency [13] | Potency [14] | Potency [15] | Potency [16] | Potency [17]

O=S1(=O)OC(c2cc(Br)c(O)c(Br)c2)(c2cc(Br)c(O)c(Br)c2)c2ccccc21
active: Potency [16] 6.34 µM
inactive: Potency [1] | Potency [2] | Potency [3] | max response [4] 11.5% | Potency [5] | Potency [6] | Potency [7] | Potency [9] | Potency [10] | Potency [11] | Potency [12] | Potency [13] | Potency [15] | Potency [17]

COc1c(C(C)(C)C)cc([N+](=O)[O-])c(C)c1[N+](=O)[O-]
inactive: Potency [1] | Potency [2] | Potency [3] | max response [4] 1.56% | Potency [5] | Potency [6] | Potency [7] | Potency [8] | Potency [18] | Potency [9] | Potency [10] | Potency [12] | Potency [13] | Potency [15] | Potency [16] | Potency [17]

O=NN1CCCCCC1
inactive: Potency [1] | Potency [2] | Potency [3] | max response [4] 0.127% | Potency [5] | Potency [6] | Potency [7] | Potency [8] | Potency [18] | Potency [9] | Potency [20] | Potency [10] | Potency [11] | Potency [12] | Potency [13] | Potency [14] | Potency [15] | Potency [16] | Potency [17]

CO/N=C(/C(=O)OC)c1ccccc1COc1ccccc1C
inactive: Potency [1] | Potency [2] | Potency [3] | Potency [5] | Potency [19] | Potency [6] | Potency [7] | Potency [18] | Potency [9] | Potency [20] | Potency [10] | Potency [11] | Potency [12] | Potency [13] | Potency [15] | Potency [16] | Potency [17]

CC(=O)CCC(C)=O
inactive: Potency [1] | Potency [2] | Potency [3] | Potency [5] | Potency [19] | Potency [6] | Potency [7] | Potency [8] | Potency [18] | Potency [9] | Potency [20] | Potency [10] | Potency [11] | Potency [12] | Potency [13] | Potency [14] | Potency [15] | Potency [16] | Potency [17]
